Results filed as inconclusive are left out. Calls of active or inactive are those of the source. Calls follow the shape of the dose curve; as a rule, active = well fitted inhibition curve with a large enough effect; inconclusive = small, poorly fitted or top-dose-only effect; inactive = flat fitted curve, though single readings scatter.
Legend:
PC49 = experiment: qHTS profiling for inhibitors of Plasmodium falciparum proliferation (AID 504749); details: P. falciparum in erythrocytes, SYBR Green DNA, 72 h; series mostly up to 28.7 µM
Procedure, shortened: (§1)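 Quantitative HTS: compounds pinned into medium, infected erythrocytes added (0.3% parasitemia, 2.5% hematocrit), 72 h culture at 37 C under 5% CO2. Saponin/Triton lysis with SYBR Green I, overnight RT, then fluorescence read.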

SC27B = experiment: as above; details: P. falciparum in erythrocytes, SYBR Green DNA, 72 h; series mostly up to 28.7 µM
Procedure, shortened: as §1

TAB109 = experiment: as above; details: P. falciparum in erythrocytes, SYBR Green DNA, 72 h; series mostly up to 28.7 µM
Procedure, shortened: as §1

TAB113 = experiment: as above; details: P. falciparum in erythrocytes, SYBR Green DNA, 72 h; series mostly up to 28.7 µM
Procedure, shortened: as §1

TAB165 = experiment: as above; details: P. falciparum in erythrocytes, SYBR Green DNA, 72 h; series mostly up to 28.7 µM
Procedure, shortened: as §1

W2 = experiment: as above; details: P. falciparum in erythrocytes, SYBR Green DNA, 72 h; series mostly up to 28.7 µM
Procedure, shortened: as §1

CRL-7250 = normal cell line; experiment: Cytotoxic Profiling of Annotated Libraries Using Quantitative High-Throughput Screening (AID 1296008); details: Five cell lines viability, CellTiter-Glo ATP luminescence, 48-72 h; max response: hits give low values; as to max response: % is scaled to controls: 0 for no effect and ±100 for the full control effect
Procedure, shortened: (§2)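 Compounds were pin-transferred onto cells and incubated 48 or 72 hr at 37 degree Celsius, 95% humidity. CellTiter-Glo was added, plates sat 10 min at room temperature, then ATP-coupled luminescence was imaged as the viability read-out.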

HaCat = experiment: as above; details: Five cell lines viability, CellTiter-Glo ATP luminescence, 48-72 h; max response: hits give low values
Procedure, shortened: as §2

PC26 = experiment: qHTS profiling for inhibitors of Plasmodium falciparum proliferation (AID 504749); details: P. falciparum in erythrocytes, SYBR Green DNA, 72 h; series mostly up to 28.7 µM
Procedure, shortened: as §1

HEK293 = experiment: Cytotoxic Profiling of Annotated Libraries Using Quantitative High-Throughput Screening (AID 1296008); details: Five cell lines viability, CellTiter-Glo ATP luminescence, 48-72 h; max response: hits give low values; as to max response: % is scaled to controls: 0 for no effect and ±100 for the full control effect
Procedure, shortened: as §2
Also: nearly all actives have a fitted effect of over 60% in size.
Potency is read from the fitted curve at half-maximal effect.

OCCOCCN1CCN(C2=Nc3ccccc3Sc3ccccc32)CC1
inactive: Potency (PC49) | Potency (SC27B) | Potency (TAB109) | Potency (TAB113) | Potency (TAB165) | max response (CRL-7250) -6.31% | outcome (HaCat)
active: Potency (W2) 4.26 µM

CC(C)=CCOc1ccc(/C=C/C(=O)c2ccc(OCC=C(C)C)cc2OCC(=O)O)cc1
inactive: Potency (PC49) | Potency (SC27B) | Potency (TAB109) | Potency (TAB113) | Potency (TAB165) | max response (CRL-7250) -15.2% | outcome (HaCat)

CCCCNc1ccc(C(=O)OCCOCCOCCOCCOCCOCCOCCOCCOCCOC)cc1
inactive: Potency (PC26) | Potency (PC49) | Potency (SC27B) | Potency (TAB109) | Potency (TAB113) | Potency (W2) | max response (CRL-7250) -14.1% | max response (HaCat) 0.553%

CCc1ccc(C(=O)C(C)CN2CCCCC2)cc1 (stereo unspecified)
inactive: Potency (PC26) | Potency (PC49) | Potency (SC27B) | Potency (TAB109) | Potency (TAB113) | Potency (TAB165) | max response (HEK293) -19.7% | outcome (HaCat)

CC(C)NCC(O)c1ccc2ccccc2c1 (stereo unspecified)
active: Potency (PC26) 7.57 µM | Potency (SC27B) 8.91 µM | Potency (TAB109) 8.91 µM | Potency (TAB113) 4.47 µM | Potency (TAB165) 10 µM | Potency (W2) 1.9 µM
inactive: max response (CRL-7250) 3.16% | outcome (HaCat)

NS(=O)(=O)c1cc(C(=O)O)cc(N2CCCC2)c1Oc1ccccc1
inactive: Potency (PC26) | Potency (PC49) | Potency (SC27B) | Potency (TAB109) | Potency (TAB113) | Potency (TAB165) | max response (HEK293) 2.69% | max response (HaCat) -7.61%

COc1ccc(-c2cc(C(F)F)nn2-c2ccc(S(N)(=O)=O)cc2)cc1F
inactive: Potency (PC26) | Potency (PC49) | Potency (SC27B) | Potency (TAB109) | Potency (TAB113) | Potency (TAB165) | Potency (W2) | max response (CRL-7250) 2.74% | max response (HaCat) -0.189%

OC(C#CCN1CCCC1)(c1ccccc1)c1ccccc1
inactive: outcome (CRL-7250) | outcome (HaCat)
active: Potency (TAB165) 11.2 µM | Potency (W2) 2.13 µM

O=C(Nc1cccc(C2=NCCN2)c1)Nc1cccc(C2=NCCN2)c1
inactive: outcome (CRL-7250) | max response (HaCat) -0.992%
active: Potency (PC26) 8.49 µM | Potency (PC49) 5.62 µM | Potency (TAB109) 2.82 µM | Potency (TAB113) 7.94 µM | Potency (TAB165) 2.51 µM | Potency (W2) 1.69 µM

O=C1c2cccc3c2[C@H](CCC3)CN1[C@@H]1CN2CCC1CC2
active: Potency (HEK293) 21.1 µM
inactive: max response (HaCat) -46%

O=C1OC2(c3ccccc31)c1cc(Br)c(O)c(Br)c1Oc1c2cc(Br)c(O)c1Br
inactive: outcome (HEK293) | outcome (HaCat)

O=C(CCN1CCN2CCCC2C1)N1c2ccccc2Sc2ccc(Cl)cc21 (stereo unspecified)
inactive: Potency (TAB113) | max response (CRL-7250) -7.08% | outcome (HaCat)
active: Potency (W2) 3.01 µM

Cc1cc(CC(=O)O)c(C)n1-c1ccc(Cl)cc1
active: Potency (TAB165) 14.1 µM | Potency (W2) 8.49 µM
inactive: Potency (TAB109) | outcome (CRL-7250) | outcome (HaCat)

N/C(=N\N=C\c1ccc(Cl)cc1)N/N=C/c1ccc(Cl)cc1
inactive: Potency (PC26) | Potency (PC49) | outcome (CRL-7250) | outcome (HaCat)
active: Potency (SC27B) 12.6 µM | Potency (TAB109) 6.31 µM | Potency (TAB165) 3.98 µM

CC(C)[C@@H]1CC[C@@H](C)CC1=O
inactive: max response (HEK293) -11.3% | outcome (HaCat)

O=C(CN1CCN(Cc2ccc3c(c2)OCO3)CC1)N1c2ccccc2Sc2ccccc21
inactive: Potency (PC49) | max response (CRL-7250) -6.96% | outcome (HaCat)
active: Potency (TAB109) 3.55 µM | Potency (TAB165) 10 µM | Potency (W2) 6.01 µM

N#C/C(=C1\SCC(c2ccccc2Cl)S1)n1ccnc1 (stereo unspecified)
inactive: max response (HEK293) -7.28% | outcome (HaCat)

CCOC(=O)[C@H](CCc1ccccc1)N[C@@H](C)C(=O)N1[C@H](C(=O)O)C[C@@H]2CCC[C@@H]21
inactive: max response (HEK293) 1.35% | outcome (HaCat)

C[C@@H](O)[C@H]1C(=O)N2C(C(=O)O)=C([C@H]3CCCO3)S[C@H]12
inactive: max response (HEK293) -1.4% | outcome (HaCat)

CN1CCN(c2c(F)cc3c(=O)c(C(=O)O)cn4c3c2SCC4)CC1
inactive: Potency (PC26) | Potency (PC49) | Potency (SC27B) | Potency (TAB113) | max response (CRL-7250) -2.29% | outcome (HaCat)

CCOC(=O)[C@@](C)(N)Cc1ccc(O)c(O)c1
active: Potency (HEK293) 18.8 µM
inactive: outcome (HaCat)

CN1CCN(c2cc3c(cc2F)c(=O)c(C(=O)O)cn3-c2ccc(F)cc2)CC1
inactive: Potency (PC26) | Potency (PC49) | Potency (SC27B) | Potency (TAB113) | Potency (TAB165) | max response (CRL-7250) -1.2% | max response (HaCat) 2%
active: Potency (W2) 12 µM

O=C(N/N=C/c1ccc([N+](=O)[O-])o1)c1ccc(O)cc1
active: Potency (HEK293) 7.5 µM
inactive: max response (HaCat) -33.9%

NC1CCN(c2nc3c(cc2F)c(=O)c(C(=O)O)cn3-c2ccc(F)cc2F)C1 (stereo unspecified)
inactive: Potency (PC26) | Potency (SC27B) | outcome (CRL-7250) | outcome (HaCat)
active: Potency (W2) 5.36 µM

CCOC(=O)C(C#N)=C(c1ccccc1)c1ccccc1
inactive: Potency (PC26) | Potency (PC49) | Potency (SC27B) | Potency (TAB109) | Potency (TAB113) | Potency (TAB165) | Potency (W2) | max response (CRL-7250) -5.66% | max response (HaCat) -20.2%

CC(C)(Cc1c[nH]c2ccccc12)NCC(O)COc1ccccc1C#N (stereo unspecified)
inactive: Potency (PC26) | Potency (PC49) | max response (CRL-7250) -4.9% | max response (HaCat) -15.6%
active: Potency (TAB109) 10 µM | Potency (TAB165) 12.6 µM | Potency (W2) 3.79 µM
